# Reference: PubChem BioAssay AID1259309 (ICCB-Longwood Screening Facility, Harvard Medical School, 2017)
# “And” between values parts separate entries of the source, which are not always exact repeats. Identical values can stand only once. In all, about 330,000 compounds went through this assay and about 1,800 (0.55%) were called active. Shown is part of a subset that was picked to be rich in actives. A number with no mark means an inactive call. Cut-off read from the data, not from the text of the source: active = growth inhibition above about 68%; inactive = the rest.
# Assay: growth inhibition of ugtP-null S. aureus, primary screen, RN4220 ugtP deletion, OD600 (AID 1259309);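 note: plate controls were untreated wells for no effect and antibiotic for full effect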
# Settings: 16 h, active compounds read high
row,Compound,growth inhibition
1,COc1ccc(CC(=O)NCC(=O)NN=Cc2ccc(C)o2)cc1,8.44%
2,CC(C)(C)Oc1ncc(Br)c(OC(C)(C)C)n1,2.82%
3,CC(C)CC(=O)NC(=S)Nc1ccc(F)cc1F,86.4% (active)
4,CC(C)=CCc1c(O)c(CC=C(C)C)c2occ(-c3ccc(O)cc3)c(=O)c2c1O,98.5% (active)
5,C/[N+]([O-])=C\c1ccc([N+](=O)[O-])o1,96.9% (active)
6,Oc1ccccc1C=NNc1nccnc1Cl,0.00308%
7,Nc1nonc1-n1nnc(C(=O)NN=Cc2ccc(Cl)cc2Cl)c1CN1CCCCC1,6.34%
8,Oc1ccc(CC2CNC(=S)N2CCc2cc(C(F)(F)F)cc(C(F)(F)F)c2)cc1 (stereo not given),10.9% and 22.1%
9,CCOC(=O)NN=Cc1ccc(C)o1,3.13%
10,Cc1cccc(-n2c(C)cc(C=NNC(=O)c3ccco3)c2C)c1,-2.71%
11,CCn1c2c(c3ccc(OC)cc31)CCCC2=O,95.9% (active)
12,CSCc1cc(N(C)C)nc(SCc2ccc(Cl)cc2Cl)n1,63.4%
13,CC(=O)c1cnc(-c2ccccc2)s1,-8.03%
14,CC1(C)SC2C(NC(=O)COc3ccccc3)C(=O)N2C1C(=O)O (stereo not given),101% (active)
15,CC(=NN=C1SC(CC(=O)O)C(=O)N1c1ccccc1)c1ccc(C)cc1 (stereo not given),7.85%
16,O=C(O)CC1(CC(=O)Nc2cccc(C(F)(F)F)c2)CCCC1,-0.923%
17,CCCC12CN3CCN(CC(C3)C1=NNC(=O)Nc1ccccc1)C2,1.17%
18,O=C(O)C1=CC(c2ccc3c(c2)OCO3)CC(OCc2ccc(CO)cc2)O1 (stereo not given),-2.53% and -0.0237%
19,COC(=O)c1ccc(C23CC4(C2)C(CN(Cc2cccnc2)C4c2ccccc2)C3c2ccc(Cl)nc2)cc1 (stereo not given),8.61%
20,CCCc1cc(-c2nc(-c3ccc(C)cc3)cs2)ccn1,16.9%
21,O=c1c2ccccc2nc(-c2ccco2)n1-c1ccc(Br)cn1,11.8%
22,Cc1ccc(C(=O)/C=C/c2c(C)nn(-c3ccccc3)c2Cl)cc1,-4.9%
23,CCC(=NOC(=O)c1cccc(C)c1)C(=O)c1cccs1,-0.652%

row,Compound,growth inhibition
1,CC(=O)Nc1ccc(C(=O)NN=CC2CC3C=CC2C3)cc1 (stereo not given),9.12%
2,O=C(OCc1ccc(-c2ccccc2)cc1)c1cccc(O)c1,100% (active)
3,CCOc1ccc(N2C(=O)CC(S/C(N)=N/N=Cc3cccs3)C2=O)cc1 (stereo not given),4.39%
4,COc1ccc2c(c1)C(=O)CC(c1ccccc1)O2 (stereo not given),6.73%
5,Cn1cccc1CC(=O)NN=Cc1ccco1,-0.545%
6,O=C1C(=O)N(CC2COc3ccccc3O2)c2ccccc21 (stereo not given),-2.06%
7,Cc1ccc(S(=O)(=O)N(Cc2cccc([N+](=O)[O-])c2)C(=O)N2CCN(C)CC2)cc1,2.43%
8,Cc1cc(=O)n2[nH]c(-c3cccc(Cl)c3)cc2n1,-2.61%
9,CCCCCn1c(=O)c(C(=O)NCc2ccccn2)c(O)c2ccccc21,10.1%
10,COc1ccc(C(=O)Nc2cccc(/C=C(/CCC(=O)O)c3nc4ccccc4s3)c2)cc1,-2.4%
11,CN1CCN(C(=O)COc2ccc(C(C)(C)C)cc2Br)CC1,-4.55%
12,O=C(NN=Cc1ccsc1)c1cc(-c2cccs2)nc2ccccc12,-4.48%
13,Cc1nc2c(-c3ccccc3)c(C)[nH]n2c(=O)c1Cl,3.35%
14,O=C(O)CCC(=NNC(=O)c1cn(-c2ccccc2)nc1-c1ccccc1)C(=O)O,0.633%
15,CN1CCSC1=CC=C1C(=O)N(C)C(=S)N1C,-5.24%
16,CC(C)CC(=O)NC(=S)Nc1cc(C(=O)O)ccc1Cl,9.77%
17,Cc1ccccc1C(=O)ON=C(N)c1ccncc1,6.35%
18,CCOc1ccc(C=NNc2cc(N3CCOCC3)nc(C)n2)c(O)c1,1.85%
19,CC(=O)CC1c2cc(C(F)(F)F)ccc2S(=O)(=O)N1C1CCCC1 (stereo not given),-1.55%
20,CCOC1OC(C(N)=O)=CC(c2csc3ccccc23)C1CCCO (stereo not given),-0.922%
21,c1ccc2c(C[n+]3csc4ccccc43)cccc2c1,95.1% (active)
22,O=S(=O)([N-]c1nc2ccccc2nc1-[n+]1ccc(Cc2ccccc2)cc1)c1ccc(Br)s1,95.2% (active)
